Active and inactive are the calls of the source.

We go through 15 compounds from PubChem BioAssay.

The test system of assay [1] is Plasmodium falciparum Sir2 (PF13_0152, Sir2A). The assay can be described thus: Plasmodium falciparum Sir2A binding compounds – biochemical, small-molecule microarray, 635 nm fluorescence, primary screen (AID 1098).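 Further: score merges spot fluorescence intensity with its signal-to-noise ratio.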 Particulars: fluorescence 635 nm, higher = more signal.
Assay [2] can be described thus: probe aDKK1 binding to arrayed compounds – biochemical, biotinylated probe, 635/667 nm fluorescence, primary screen (AID 1099).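 Further: score merges 667nm spot fluorescence with signal to noise across triplicate slides; reference of the scale not given here.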 Particulars: small-molecule microarray, higher = more signal.
Assay [3] can be described thus: probe aCHRDL2 binding to arrayed compounds – biochemical, biotinylated probe, 635/667 nm fluorescence, primary screen (AID 1100). The settings on record: small-molecule microarray, higher = more signal.
Assay [4] in a line: change in splice reporter luminescence, either direction, cell-based, HEK293, spliceosome inhibition project, primary screen (AID 1101).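 Further: HEK293 cells carrying a splicing-competent luciferase reporter gene; test concentration not given here.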 Particulars: HEK293 splicing luciferase reporter, 24 h, higher = more signal, called active from +8 up or from −8 down. On the technique in general: In a reporter assay the amount or activity of a reporter protein is the signal.
The target of assay [5] is Fibroblast growth factor 10 (Homo sapiens) (UniProt O15520). Description: compounds binding fibroblast growth factor 10 – biochemical, small-molecule microarray, 635 nm fluorescence, primary screen (AID 1102). The settings on record: FGF10 binding, fluorescence 635 nm, higher = more signal.
Assay [6] has as its system glycogen synthase kinase-3 (GSK3A per assay name; protocol says GSK3B). Description: compounds binding glycogen synthase kinase-3 – biochemical, small-molecule microarray, 635 nm fluorescence, GSK3A, primary screen (AID 1103). Further: the record names both GSK3A and GSK3B. The settings on record: fluorescence 635 nm, higher = more signal.
Assay [7] addresses Epidermal growth factor receptor (Homo sapiens) (UniProt P00533). The assay can be described thus: compounds binding epidermal growth factor receptor – biochemical, small-molecule microarray, 635 nm fluorescence, primary screen (AID 1104).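 Further: score merges 667 nm emission intensity with spot signal to noise over triplicate slides.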 The settings on record: EGFR binding, higher = more signal.
Assay [8] deals with Follistatin-related protein 3 (Homo sapiens) (UniProt O95633). Description: compounds binding follistatin-related protein 3 – biochemical, small-molecule microarray, 635 nm fluorescence, primary screen (AID 1105).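 Further: score merges emission near 667 nm and signal to noise per printed spot across three slides.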 The settings on record: FSTL3 binding, higher = more signal.
Assay [9] has as its target Dickkopf-related protein 1 (Homo sapiens) (UniProt O94907). The assay can be described thus: small molecules binding DKK1 protein – biochemical, small-molecule microarray, 635 nm fluorescence scan, primary screen (AID 1106).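 Further: score merges emission near 667 nm with signal to noise over three replicate slides.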 The settings on record: higher = more signal.
The subject of assay [10] is Inhibin beta A chain (activin A). The assay can be described thus: small molecules binding activin A – biochemical, small-molecule microarray, 635 nm fluorescence scan, primary screen (AID 1107).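 Further: mouse activin A protein probed at 4.33 µg/mL on printed slides; score merges bound-protein fluorescence near 667 nm with spot signal-to-noise.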 The settings on record: INHBA, higher = more signal.

Follistatin-related protein 3 (Homo sapiens), sequence (O95633 whole entry, looked up): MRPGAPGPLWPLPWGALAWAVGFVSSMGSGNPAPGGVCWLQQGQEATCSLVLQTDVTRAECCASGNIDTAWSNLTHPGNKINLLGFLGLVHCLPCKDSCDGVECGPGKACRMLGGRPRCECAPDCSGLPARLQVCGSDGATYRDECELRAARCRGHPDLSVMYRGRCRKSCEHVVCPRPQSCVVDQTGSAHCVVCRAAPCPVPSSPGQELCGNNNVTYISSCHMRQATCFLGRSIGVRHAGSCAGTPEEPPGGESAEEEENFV
Fibroblast growth factor 10 (Homo sapiens), sequence (O15520 whole entry, looked up): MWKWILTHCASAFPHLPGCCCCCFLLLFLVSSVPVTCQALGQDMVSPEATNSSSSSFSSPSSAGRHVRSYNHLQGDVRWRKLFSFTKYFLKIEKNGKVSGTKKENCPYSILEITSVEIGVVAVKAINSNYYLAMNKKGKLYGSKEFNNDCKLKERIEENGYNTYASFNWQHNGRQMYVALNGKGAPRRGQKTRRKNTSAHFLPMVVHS
Dickkopf-related protein 1 (Homo sapiens), sequence (O94907 whole entry, looked up): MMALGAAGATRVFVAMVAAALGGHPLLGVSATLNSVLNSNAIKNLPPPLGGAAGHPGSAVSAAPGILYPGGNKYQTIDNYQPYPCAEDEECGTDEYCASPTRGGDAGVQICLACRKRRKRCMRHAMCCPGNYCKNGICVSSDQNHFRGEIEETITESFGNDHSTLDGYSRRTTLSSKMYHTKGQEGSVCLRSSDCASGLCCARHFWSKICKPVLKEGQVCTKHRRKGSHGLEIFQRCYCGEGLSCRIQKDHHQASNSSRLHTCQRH
Epidermal growth factor receptor (Homo sapiens), sequence (P00533 whole entry, looked up): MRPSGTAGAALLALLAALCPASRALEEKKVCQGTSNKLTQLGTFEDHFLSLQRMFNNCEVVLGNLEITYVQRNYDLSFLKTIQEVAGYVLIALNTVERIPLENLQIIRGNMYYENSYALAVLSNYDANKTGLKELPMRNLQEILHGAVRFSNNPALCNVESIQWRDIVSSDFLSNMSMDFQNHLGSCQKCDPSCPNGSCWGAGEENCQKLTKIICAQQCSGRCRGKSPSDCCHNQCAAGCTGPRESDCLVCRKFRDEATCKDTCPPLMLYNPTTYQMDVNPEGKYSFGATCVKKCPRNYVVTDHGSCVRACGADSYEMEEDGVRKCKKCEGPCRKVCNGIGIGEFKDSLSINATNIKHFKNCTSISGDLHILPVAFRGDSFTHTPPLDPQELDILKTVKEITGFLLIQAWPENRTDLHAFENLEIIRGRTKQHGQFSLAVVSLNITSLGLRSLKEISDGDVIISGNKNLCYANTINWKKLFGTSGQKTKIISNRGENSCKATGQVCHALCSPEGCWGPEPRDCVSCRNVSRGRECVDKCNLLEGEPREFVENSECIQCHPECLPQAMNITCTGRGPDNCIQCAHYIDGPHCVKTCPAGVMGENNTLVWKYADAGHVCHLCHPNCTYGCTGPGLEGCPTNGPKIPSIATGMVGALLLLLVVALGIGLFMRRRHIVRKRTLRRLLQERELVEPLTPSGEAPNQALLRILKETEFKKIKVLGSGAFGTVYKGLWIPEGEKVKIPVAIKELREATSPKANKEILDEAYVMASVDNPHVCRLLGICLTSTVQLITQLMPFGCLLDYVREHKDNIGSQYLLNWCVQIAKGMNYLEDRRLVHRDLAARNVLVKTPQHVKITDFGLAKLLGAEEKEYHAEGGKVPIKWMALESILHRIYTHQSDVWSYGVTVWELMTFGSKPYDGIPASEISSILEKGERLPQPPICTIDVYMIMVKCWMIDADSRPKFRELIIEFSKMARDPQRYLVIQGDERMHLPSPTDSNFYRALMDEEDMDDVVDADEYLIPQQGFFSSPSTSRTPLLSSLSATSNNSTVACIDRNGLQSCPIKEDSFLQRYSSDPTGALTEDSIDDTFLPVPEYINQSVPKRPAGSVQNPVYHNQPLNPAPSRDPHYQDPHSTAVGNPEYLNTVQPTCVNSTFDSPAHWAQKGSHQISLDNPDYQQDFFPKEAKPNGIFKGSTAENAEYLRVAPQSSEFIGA

Regarding `COc1ccc([Si](C)(C)[C@H]2[C@H](CCO)O[C@@]3(C(=O)N(Cc4cccc(N5CCOC5=O)c4)c4ccccc43)[C@@H]2C)cc1`, the composite z-score was 1.17 in assay [1]; -0.165 in assay [2]; -0.339 in assay [3]; 0.997 in assay [5]; 0.808 in [6]; 0.0733 in assay [7]. Besides, the composite z-score in assay [8] is 0.493; in assay [9], 0.581; in assay [10] it was -0.419. In [4], the z-score is -0.91 (inactive).

On to `C=CCOC(=O)[C@@H]1[C@H]2C(=O)O[C@H](c3ccccc3)[C@H](c3ccccc3)N2[C@H](c2ccc(OCCOC(=O)[C@H]3C[C@H]4C(=O)N[C@@H](Cc5ccccc5)C(=O)N4[C@H]3c3cccc(OCCO)c3)cc2)[C@@]12C(=O)Nc1ccc(I)cc12`, for which the composite z-score was 0.921 in assay [1]; 0.141 in assay [2]; -0.0432 in [3]; 1.24 in assay [5]; 1.32 in assay [6]; 1.01 in assay [7]. Moreover, the figures for the composite z-score in assay [8], in [9] and in [10] were 1.14, 1.13 and 0.967, respectively. The z-score in assay [4] is -0.316 (inactive).

`COc1ccc([Si](C)(C)[C@@H]2[C@@H](CC(=O)N3Cc4ccccc4C[C@H]3CO)O[C@]3(C(=O)N(Cc4cccc(N5CCCCC5=O)c4)c4ccccc43)[C@H]2C)cc1`: the composite z-score in assay [1] is 0.856; in [2] it was -0.154; in [3], -0.222; in assay [5] it was 0.689; in [6], 1.2; in [7], 0.968. Also, the results for the composite z-score in assay [8], in assay [9] and in assay [10] were 1.33, 1.17 and 0.435, respectively. The z-score in assay [4] was -1.46 (inactive).

Consider `COC(=O)[C@]1(Cc2ccccc2N=[N+]=[N-])N=C(c2ccc(OCCCO)cc2)O[C@@H]1c1ccccc1`, for which the composite z-score in [1] is 1.12; in assay [2], 0.974; in assay [3] it was 1.12; in assay [5], -0.261; in assay [6], 0.196; in assay [7] it was -0.355. The composite z-score was -0.105 in assay [8], -0.932 in assay [9] and 0.897 in assay [10]. Moreover, the z-score in [4] is 9.3 (active).

With `C=CCC(OC(C)=O)[C@@H]1[C@@H](N(Cc2ccc(-c3ccccc3)cc2)C(=O)Cc2ccc(OC)cc2)c2cc(OCCCO)ccc2N1C(=O)c1ccc(-c2ccccc2)cc1` (stereo not given in full), the composite z-score in assay [1] was -0.0063; in assay [2], 0.073; in [3], 0.31; in [5], -0.0097; in assay [6], -0.15; in assay [7], -0.332. The composite z-score in assay [8] is -0.0062; in assay [9] it was -0.18; in [10], 1.22. The z-score in assay [4] was -0.757 (inactive).

For the compound `CC(C)C[C@H]1NC(=O)[C@H](C)NC(=O)[C@@]23C(=O)N[C@@H](Cc4ccccc4)C2[C@H](C)[C@@]2(C)O[C@H]2C3/C=C/C/C=C\CNC1=O` (stereo not given in full), the composite z-score was 0.0682 in assay [1]; -0.597 in [2]; -0.376 in assay [3]; -0.148 in [5]; -0.294 in assay [6]; -0.0275 in assay [7]. Besides, the figures for the composite z-score in assay [8], in assay [9] and in assay [10] were 0.461, 0.29 and 1.55, respectively. Further, the z-score in [4] is 0.271 (inactive).

As to `COc1ccc(C(=O)Nc2ccc(CN3C(=O)[C@]4(O[C@H](CCn5cc([C@H](O)c6ccccc6)nn5)[C@@H]([Si](C)(C)c5ccc(OC)cc5)[C@@H]4C)c4ccccc43)cc2)cc1`, the composite z-score is 0.789 in assay [1]; 0.294 in assay [2]; 0.824 in assay [3]; -0.09 in [5]; -0.109 in assay [6]; -0.39 in assay [7]. Besides, the composite z-score in assay [8] was -0.113; in [9] it was 0.102; in assay [10], 1.47. The z-score in [4] was -1.41 (inactive).

On to `C=CC[C@@]1(C(=O)NCC(O)CO)N=C(c2ccc(OCCCO)cc2)O[C@@H]1c1ccccc1` (stereo not given in full), for which the composite z-score is 1.46 in assay [1]; 1.24 in [2]; 1.34 in [3]; 1.47 in [5]; 0.0168 in assay [6]; -0.829 in [7]. In addition, the composite z-score in [8] is -0.29; in [9], -0.135; in assay [10] it was 0.505. The z-score in assay [4] was -0.195 (inactive).

As to `COC(=O)[C@@]1(Cc2ccc(OC)cc2)[C@H]2c3cc(C(=O)N(C)C)n(Cc4cc(C)n(C)n4)c3C[C@H]2CN1C(=O)c1ccccc1`, the composite z-score in assay [1] is 1.07; in [2], 0.383; in assay [3] it was 0.433; in assay [5] it was 1.43; in [6], 0.902; in assay [7], -0.232. For the same compound, the values for the composite z-score in assay [8], in assay [9] and in [10] were -0.0771, -0.382 and 0.79, respectively. Further, the z-score in [4] was -1.03 (inactive).

As for `C=C(/C(=C/C[C@@H](OC(C)=O)c1ccccc1OCCO)c1cnc2ccccc2c1)C(C)C`, the composite z-score in assay [1] is 0.85; in [2] it was -0.0495; in assay [3], 0.168; in assay [5] it was 1.22; in assay [6] it was 0.312; in [7] it was 0.038. In addition, the composite z-score in [8] was 1.15; in [9], 0.331; in assay [10], 1.7. In addition, the z-score in assay [4] is -0.333 (inactive).

On to `O=C1O[C@H](c2ccccc2)[C@H](c2ccccc2)N2[C@H]1[C@@H](C(=O)NC[C@H](O)c1ccccc1)[C@]1(C(=O)Nc3ccccc31)[C@H]2c1ccccc1OCCO`, for which the composite z-score in [1] was 1.61; in assay [2], -0.0915; in assay [3], 0.499; in assay [5] it was 0.561; in assay [6] it was 0.447; in assay [7], 0.0728. Further, the composite z-score was 0.263 in assay [8], -0.0453 in [9] and 0.914 in assay [10]. Moreover, the z-score in [4] was -2.06 (inactive).

Consider `COC(=O)[C@@]1(Cc2ccc(F)cc2)[C@H]2c3cc(C(=O)N(C)C)n(CCSCCO)c3C[C@H]2CN1C(=O)c1ccccc1`, for which the composite z-score in assay [1] is 0.74; in assay [2], 0.983; in assay [3], 1.02; in [5] it was 0.438; in assay [6] it was 0.266; in [7], 0.168. Further, the composite z-score in [8] was 0.322; in [9] it was -0.0642; in assay [10], 0.655. For the same compound, in assay [4], the z-score is -1.22 (inactive).

Regarding `CC(C)(C)OC(=O)CC[C@@]1(C(=O)N2CCCCC2)N=C(c2ccc(OCCCO)cc2)O[C@@H]1c1ccccc1CN=[N+]=[N-]`, the composite z-score in [1] was found to be 1.24; in [2] it was 0.754; in assay [3], 0.881; in [5], 0.56; in assay [6], 0.53; in assay [7], 0.0678. Besides, the values for the composite z-score in assay [8], in assay [9] and in [10] were 1.06, -0.0065 and 0.534, respectively. Also, the z-score in [4] is -2.55 (inactive).

Turning to `COc1cc(C(O)C2C=CC3C(=O)NC(=O)C3N2Nc2ccc(Cl)cc2Cl)cc(OC)c1OC` (stereo not given), the composite z-score was 1.18 in assay [1]; 0.88 in assay [2]; 1.12 in assay [3]; 0.746 in assay [5]; 0.189 in assay [6]; -0.0874 in assay [7]. Moreover, the composite z-score in assay [8] was 1.28; in [9], -0.675; in [10], 1.11. Also, the z-score in assay [4] was 0.734 (inactive).

`O=C1N(CCS(=O)(=O)c2ccccc2)Cc2ccccc2C[C@@]12COC(c1ccc(OCCCO)cc1)=N2`: the composite z-score was 1.69 in [1]; 1.15 in assay [2]; 1.26 in [3]; 1.07 in assay [5]; 1.29 in [6]; 0.847 in assay [7]. For the same compound, the figures for the composite z-score in assay [8], in assay [9] and in assay [10] were 1.3, 0.628 and 1.32, respectively. Also, in [4], the z-score was 0.67 (inactive).
